Measurements from PubChem BioAssay (Tox21).
Inconclusive results are not listed. Some structures have more than one record in an assay (separate samples or runs), and their calls can disagree. Active and inactive are the calls of the source. Unless noted, calls come from the whole dose curve.

Columns and labels:
[1] = Nuclear factor erythroid 2-related factor 2/antioxidant responsive element (Nrf2/ARE) small molecule agonists: qHTS cell viability counter screen in human keratinocytes (AID 1919968; active = well fitted curve in the direction sought with a large enough effect in the repeat runs; an effect the other way counts as inactive or inconclusive; note: nearly all actives have a fitted effect of over 55% in size)
Outline: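 Cells of the KeratinoSens line were plated at 1,500 per well and left for 5 h before compound transfer from DMSO stocks. After a 23 h incubation (37 C, 5% CO2), CellTiter-Fluor was added. Signal was taken as fluorescence intensity 1 h later.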

[2] = Nuclear factor erythroid 2-related factor 2/antioxidant responsive element (Nrf2/ARE) small molecule agonists: luciferase reporter gene qHTS assay in human keratinocytes (AID 1919969); note: nearly all actives have a fitted effect of over 35% in size; note: potency is the fitted concentration of half-maximal effect
[3] = biological target: Gonadotropin-releasing hormone receptor (Homo sapiens) (UniProt P30968); assay: Human gonadotropin-releasing hormone receptor (GnRHR) small molecule agonists, calcium flux assay in GnRHR-HEK293 cells (AID 1920063); note: nearly all actives have a fitted effect of over 35% in size
Sequence of Gonadotropin-releasing hormone receptor (Homo sapiens) (P30968 whole entry, looked up): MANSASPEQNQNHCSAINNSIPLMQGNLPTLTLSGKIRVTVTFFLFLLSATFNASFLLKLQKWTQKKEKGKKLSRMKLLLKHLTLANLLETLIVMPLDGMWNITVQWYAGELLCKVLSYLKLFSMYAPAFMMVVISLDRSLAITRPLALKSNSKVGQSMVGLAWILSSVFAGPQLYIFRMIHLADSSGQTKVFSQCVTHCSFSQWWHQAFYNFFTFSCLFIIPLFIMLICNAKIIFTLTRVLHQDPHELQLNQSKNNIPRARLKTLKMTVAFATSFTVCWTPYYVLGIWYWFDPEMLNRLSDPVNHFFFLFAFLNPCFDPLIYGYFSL
Outline: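 Compounds dissolved in DMSO are pin-transferred onto dye-loaded GnRHR-HEK293 cells, which were seeded 18 h before at 37 C/5% CO2. Calcium signal is read as fluorescence intensity at 1 s intervals for 3 min.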

[4] = biological target: KiSS-1 receptor (Homo sapiens) (UniProt Q969F8); assay: Human kisspeptin (KISS1R) small molecule agonists, calcium flux assay in KISS1R-HEK293 cells (AID 1920064; active = well fitted curve in the direction sought with a large enough effect in the repeat runs; an effect the other way counts as inactive or inconclusive)
Sequence of KiSS-1 receptor (Homo sapiens) (Q969F8 whole entry, looked up): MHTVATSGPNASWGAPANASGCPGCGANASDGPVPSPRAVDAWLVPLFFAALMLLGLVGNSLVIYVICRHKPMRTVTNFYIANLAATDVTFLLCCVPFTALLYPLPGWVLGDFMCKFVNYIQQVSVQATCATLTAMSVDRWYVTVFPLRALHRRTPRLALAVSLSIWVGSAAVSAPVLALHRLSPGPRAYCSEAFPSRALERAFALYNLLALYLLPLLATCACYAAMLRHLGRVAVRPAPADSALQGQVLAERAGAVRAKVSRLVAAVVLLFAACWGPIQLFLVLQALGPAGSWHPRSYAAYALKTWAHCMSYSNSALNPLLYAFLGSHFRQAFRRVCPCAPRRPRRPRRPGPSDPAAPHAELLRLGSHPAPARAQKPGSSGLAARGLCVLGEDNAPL
Outline: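 Cell line: HEK293, stable human KISS1R. Dye loading 1 h at 37 C after 18 h culture. Read: kinetic fluorescence, 480/540 nm, 3 min at 1 s intervals.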

[5] = G protein-coupled receptor (GPCR) small molecule agonists, calcium flux assay: HEK293 wild type cell line counter screen (AID 1920065)
Outline: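 Tox21 10K compounds, 15 concentrations each in triplicate, pin-transferred in DMSO onto dye-loaded cells; kinetic read at 480/540 nm for 3 min, 1 s intervals.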

[6] = p53 small molecule agonists, cell-based qHTS assay with human liver microsomes (AID 1963577)
Outline: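 p53RE-bla cells, 4,000/well, compound added after 5 h, with human liver microsomes 0.5 mg/mL and NADPH 0.5 mg/mL final; 16 h at 37 C, then LiveBLAzer 2 h RT, fluorescence.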

[7] = p53 small molecule agonists, cell-based qHTS assay with rat liver microsomes (AID 1963578)
Outline: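 p53RE-bla cells, 4,000/well, pre-incubated 5 h, then given compounds plus rat liver microsomes (0.5 mg/mL final) and NADPH (0.5 mg/mL final). Incubation 16 h at 37 C; beta-lactamase reporter read by LiveBLAzer fluorescence after 2 h at room temperature.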

[8] = p53 small molecule agonists, cell-based qHTS assay with human liver microsomes: qHTS cell viability counter screen (AID 1963579); note: nearly all actives have a fitted effect of over 45% in size
Outline: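 p53RE-bla cells, 4,000/well, dosed 5 hours after plating, with human liver microsomes (0.5 mg/mL final) plus NADPH (0.5 mg/mL final), 16 hours at 37 C. Viability read as CellTiter-Glo luminescence after 30 min at room temperature.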

[9] = p53 small molecule agonists, cell-based qHTS assay with rat liver microsomes: qHTS cell viability counter screen (AID 1963580); note: nearly all actives have a fitted effect of over 45% in size
Outline: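 Rat liver microsome (0.5 mg/mL final) and NADPH (0.5 mg/mL final) co-incubation with compounds for 16 h at 37 C on HCT-116 p53RE-bla cells; cytotoxicity taken from intracellular ATP luminescence.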

[10] = p53 small molecule agonists, cell-based qHTS assay: qHTS cell viability counter screen (AID 1963581); note: nearly all actives have a fitted effect of over 45% in size
Outline: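 ATP content measured by luminescence in HCT-116 p53RE-bla cells treated 16 h at 37 C, same wells as the reporter screen.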

[11] = p53 small molecule agonists, cell-based qHTS assay (AID 1963582; active = well fitted activation curve with a large enough effect in the signal ratio in the repeat runs, not every such curve was filed as active; the % refers to the signal ratio)
Outline: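 16 h compound exposure (37 C) of p53 response element–bla cells, preceded by 5 h recovery at 37 C/5% CO2; read-out via LiveBLAzer B/G FRET substrate, 2 h RT, fluorescence intensity.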

[12] = biological target: 5-hydroxytryptamine receptor 2A (Homo sapiens) (UniProt P28223); assay: 5-hydroxytryptamine receptor 2A (HTR2A) small molecule antagonists, cell-based qHTS assay (AID 1963586); note: nearly all actives have a fitted effect of over 45% in size
Sequence of 5-hydroxytryptamine receptor 2A (Homo sapiens) (P28223 whole entry, looked up): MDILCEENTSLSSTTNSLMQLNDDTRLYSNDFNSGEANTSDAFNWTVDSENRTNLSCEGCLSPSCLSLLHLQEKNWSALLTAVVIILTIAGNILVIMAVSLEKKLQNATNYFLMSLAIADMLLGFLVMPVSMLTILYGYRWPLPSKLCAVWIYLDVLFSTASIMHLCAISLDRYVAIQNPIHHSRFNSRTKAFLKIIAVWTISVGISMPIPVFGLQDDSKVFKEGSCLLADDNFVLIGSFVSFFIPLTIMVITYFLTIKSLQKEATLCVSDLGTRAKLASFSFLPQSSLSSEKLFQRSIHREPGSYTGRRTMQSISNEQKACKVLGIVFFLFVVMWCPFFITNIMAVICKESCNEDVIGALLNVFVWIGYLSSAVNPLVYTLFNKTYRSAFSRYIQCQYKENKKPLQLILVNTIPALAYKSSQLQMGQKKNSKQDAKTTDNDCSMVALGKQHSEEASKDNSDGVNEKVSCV
Outline: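 CHO cells stably expressing human HTR2A were plated for 18 h at 37 C, then loaded with calcium dye for 1 h. Compounds were preincubated 5 min at room temperature before DOI (4 nM solution) was added. Kinetic fluorescence was read for 3 min.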

[13] = biological target: 5-hydroxytryptamine receptor 2A (Homo sapiens) (UniProt P28223); assay: 5-hydroxytryptamine receptor 2A (HTR2A) small molecule agonists, cell-based qHTS assay (AID 1963587); note: nearly all actives have a fitted effect of over 30% in size
Outline: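 Kinetic calcium-flux fluorescence (2 min, 1 sec intervals) after compound addition in agonist mode. HTR2A-CHO cells were cultured 18 h, then dye-loaded 1 h at 37 C.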

[14] = biological target: Muscarinic acetylcholine receptor M1 (Homo sapiens) (UniProt P11229); assay: Cholinergic receptor muscarinic 1 (CHRM1) small molecule antagonists, cell-based qHTS assay (AID 1963588); note: nearly all actives have a fitted effect of over 40% in size
Sequence of Muscarinic acetylcholine receptor M1 (Homo sapiens) (P11229 whole entry, looked up): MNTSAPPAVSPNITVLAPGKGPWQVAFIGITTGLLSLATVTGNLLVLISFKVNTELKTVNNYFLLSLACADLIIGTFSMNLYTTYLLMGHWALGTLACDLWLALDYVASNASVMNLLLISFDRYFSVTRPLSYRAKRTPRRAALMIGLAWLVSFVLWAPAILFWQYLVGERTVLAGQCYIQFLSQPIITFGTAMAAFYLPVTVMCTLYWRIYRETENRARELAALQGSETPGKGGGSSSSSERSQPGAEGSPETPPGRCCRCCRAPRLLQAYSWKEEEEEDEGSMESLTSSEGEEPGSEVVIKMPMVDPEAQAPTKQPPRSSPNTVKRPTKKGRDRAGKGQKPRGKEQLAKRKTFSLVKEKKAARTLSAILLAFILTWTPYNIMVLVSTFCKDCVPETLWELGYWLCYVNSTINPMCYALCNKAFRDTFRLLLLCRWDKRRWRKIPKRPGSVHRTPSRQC
Outline: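 Compounds were tested at 15 concentrations in three independent runs. Dye-loaded CHRM1-CHO cells were exposed 5 min at room temperature before stimulation by acetylcholine added at 50nM. Intracellular calcium was read kinetically on FDSS for 3 min.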

[15] = biological target: Muscarinic acetylcholine receptor M1 (Homo sapiens) (UniProt P11229); assay: Cholinergic receptor muscarinic 1 (CHRM1) small molecule agonists, cell-based qHTS assay (AID 1963589); note: nearly all actives have a fitted effect of over 35% in size
Outline: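 Homogeneous fluorescence calcium flux, agonist mode. Human M1-expressing CHO cells; compound dosed at 15 concentrations, three independent runs; signal sampled every 1 sec.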

[16] = cAMP Responsive Elements (CRE) small molecule agonists, cell-based qHTS assay (AID 1963590)
Outline: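 HEK 293T cells stably bearing CRE-bla were plated at 2,000 cells per well and rested 18 h. Compounds, positive controls or DMSO were added for 3 h at 37 C. LiveBLAzer B/G substrate was then loaded for 2 h at room temperature.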

[17] = cAMP Responsive Elements (CRE) small molecule antagonists, cell-based qHTS assay (AID 1963591; active = well fitted inhibition curve with a large enough effect in the signal ratio in the repeat runs, not every such curve was filed as active; the % refers to the signal ratio)
Outline: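 First, CRE-bla HEK293T cells settled 18 h at 37 C. Next, compound and 0.25 uM final NKH477 were applied for 3 h. Last, LiveBLAzer B/G substrate was loaded for 2 h at room temperature.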

[18] = biological target: Beta-2 adrenergic receptor (Homo sapiens) (UniProt P07550); assay: Adrenergic beta2 receptor (ADRB2) small molecule antagonists, cell-based qHTS assay (AID 1963592); note: series mostly up to about 92 µM; nearly all actives have a fitted effect of over 50% in size
Sequence of Beta-2 adrenergic receptor (Homo sapiens) (P07550 whole entry, looked up): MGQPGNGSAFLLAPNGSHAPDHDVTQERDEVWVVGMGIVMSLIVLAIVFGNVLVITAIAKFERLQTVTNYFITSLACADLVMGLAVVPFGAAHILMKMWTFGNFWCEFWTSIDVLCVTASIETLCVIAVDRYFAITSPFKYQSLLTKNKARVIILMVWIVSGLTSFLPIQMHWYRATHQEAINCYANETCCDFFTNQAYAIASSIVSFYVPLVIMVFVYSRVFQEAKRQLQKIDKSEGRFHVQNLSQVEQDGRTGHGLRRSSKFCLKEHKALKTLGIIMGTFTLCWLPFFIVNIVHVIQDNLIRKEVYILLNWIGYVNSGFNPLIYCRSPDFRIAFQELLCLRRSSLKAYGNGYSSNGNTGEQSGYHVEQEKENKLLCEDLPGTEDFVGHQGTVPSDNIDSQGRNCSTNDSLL
Outline: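 Assay format: CHO-ADRB2 cells, 18-20hr seeding at 37C/5% CO2, then compound plus 1nM isoproterenol agonist mix for 0.5hr RT. Homogeneous time-resolved fluorescence cAMP detection after 1hr, expressed as 665/615 nm ratio.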

[19] = biological target: D(2) dopamine receptor (Homo sapiens) (UniProt P14416); assay: Dopamine D2 receptor (DRD2) small molecule agonists, cell-based qHTS assay (AID 1963594); note: nearly all actives have a fitted effect of over 35% in size
Sequence of D(2) dopamine receptor (Homo sapiens) (P14416 whole entry, looked up): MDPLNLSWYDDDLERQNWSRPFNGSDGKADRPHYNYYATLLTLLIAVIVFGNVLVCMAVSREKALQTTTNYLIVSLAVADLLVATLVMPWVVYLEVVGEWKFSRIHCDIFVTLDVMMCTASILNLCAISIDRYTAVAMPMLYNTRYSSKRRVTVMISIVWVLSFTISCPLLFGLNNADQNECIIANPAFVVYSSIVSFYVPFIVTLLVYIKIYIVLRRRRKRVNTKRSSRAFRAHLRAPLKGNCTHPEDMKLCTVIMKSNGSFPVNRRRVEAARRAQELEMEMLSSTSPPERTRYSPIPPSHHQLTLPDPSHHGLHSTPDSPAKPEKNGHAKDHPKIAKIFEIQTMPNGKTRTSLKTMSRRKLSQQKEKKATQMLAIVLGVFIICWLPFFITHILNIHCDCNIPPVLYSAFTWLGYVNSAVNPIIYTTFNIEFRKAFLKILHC
Outline: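 cAMP accumulation in DRD2-HEK293 cells measured by HTRF after 1 h detection; compounds added 10 min before NKH477 (200nM […]) forskolin-analogue stimulation, 30 min at room temperature, with Ro20-1724 present at 0.1 mM final.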

[20] = biological target: D(2) dopamine receptor (Homo sapiens) (UniProt P14416); assay: Dopamine D2 receptor (DRD2) small molecule antagonists, cell-based qHTS assay (AID 1963595; active = well fitted inhibition curve with a large enough effect in the signal ratio in the repeat runs, with a control signal flat; the % refers to the signal ratio)
Outline: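 Stable D2 receptor HEK293 line, 24 h after seeding. Compound preincubated 10 min, then quinpirole (12 nM) with forskolin analogue NKH477 (200 nM), 30 min, room temperature. Detection by time-resolved FRET of cAMP.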

Measured: Potency

BrCc1ccc(Br)cc1
inactive: [1] | [2] | [3] | [4] | [5] | [6] | [7] | [8] | [9] | [10] | [11] | [12] | [13] | [14] | [15] | [16] | [17] | [18] | [19] | [20]

CC1=C2[C@H]3OC(=O)[C@@H](C)[C@@H]3CC[C@@]2(C)C=CC1=O
inactive: [1] | [2] | [3] | [4] | [5] | [6] | [7] | [8] | [9] | [10] | [11] | [12] | [13] | [14] | [15] | [16] | [17] | [18] | [19] | [20]

CC(C)(Cl)Cl
inactive: [1] | [2] | [3] | [4] | [5] | [6] | [7] | [8] | [9] | [10] | [11] | [12] | [13] | [14] | [15] | [16] | [17] | [18] | [19] | [20]

C=CC1CC=CCC1 (stereo not drawn)
inactive: [1] | [2] | [3] | [4] | [5] | [6] | [7] | [8] | [9] | [10] | [11] | [12] | [13] | [14] | [15] | [16] | [17] | [18] | [19] | [20]

CC(C)(C)OOC(C)(C)CCC(C)(C)OOC(C)(C)C
inactive: [1] | [2] | [3] | [4] | [5] | [6] | [7] | [8] | [9] | [10] | [11] | [12] | [13] | [14] | [15] | [16] | [17] | [18]

COC(=O)Nc1cccc(OC(=O)Nc2cccc(C)c2)c1
13.7 µM (active) and inactive: [2]
inactive: [1] | [3] | [4] | [5] | [6] | [7] | [8] | [9] | [10] | [11] | [12] | [13] | [14] | [15] | [16] | [17] | [18] | [19] | [20]

COC(=O)Cc1ccccc1
inactive: [1] | [2] | [3] | [4] | [5] | [6] | [7] | [8] | [9] | [10] | [11] | [12] | [13] | [14] | [15] | [16] | [17] | [18] | [19] | [20]

ClC(Cl)(Cl)c1ccccc1
inactive: [1] | [2] | [3] | [4] | [5] | [6] | [7] | [8] | [9] | [10] | [11] | [12] | [13] | [14] | [15] | [16] | [17] | [18] | [19] | [20]

O=c1c2ccccc2c(=O)c2c1cc(Cl)c1[nH]c3c([nH]c12)c(Cl)cc1c(=O)c2ccccc2c(=O)c13
inactive: [1] | [2] | [3] | [4] | [5] | [6] | [7] | [8] | [9] | [10] | [11] | [12] | [13] | [14] | [15] | [16] | [17] | [18] | [19] | [20]

CCOC(=O)C1OC1(C)c1ccccc1 (stereo not drawn)
inactive: [1] | [2] | [3] | [4] | [5] | [6] | [7] | [8] | [9] | [10] | [11] | [12] | [13] | [14] | [15] | [16] | [17] | [18] | [19] | [20]

c1ccc(N=Nc2ccccc2)cc1
inactive: [1] | [2] | [3] | [4] | [5] | [6] | [7] | [8] | [9] | [10] | [11] | [12] | [13] | [14] | [15] | [16] | [17] | [18] | [19] | [20]

CCCCN(CC)c1c([N+](=O)[O-])cc(C(F)(F)F)cc1[N+](=O)[O-]
inactive: [1] | [3] | [4] | [5] | [6] | [7] | [8] | [9] | [10] | [11] | [12] | [13] | [14] | [15] | [16] | [17] | [18] | [19] | [20]
active: [2] 61.1 µM

CCc1cccc(C)c1N(C(=O)CCl)C(C)COC (stereo not drawn)
active: [2] 57.6 µM
inactive: [1] | [3] | [4] | [5] | [6] | [7] | [8] | [9] | [10] | [11] | [12] | [13] | [14] | [15] | [16] | [17] | [18] | [19] | [20]

N#CCNCC#N
inactive: [1] | [2] | [3] | [4] | [5] | [6] | [7] | [8] | [9] | [10] | [11] | [12] | [13] | [14] | [15] | [16] | [17] | [18] | [19] | [20]
